Source: PubChem
MEKK2mut PB1 HTS = signal of MEK5 binding to mutant human MEKK2 PB1 domain. actives 0.35% (n = 290,000). percent response, % at 10 µM. bead flow cytometry, Alexa488-MEK5 binding to MEKK2 mutant; in the data active = percent response above about 24%, passing the limit was not always enough
MEKK3 PB1 HTS = raises or lowers MEK5 binding to the human MEKK3 PB1 domain. Q99759. bead-based flow cytometry, Alexa488-MEK5 binding to MEKK3; actives lie on both sides; 0 = blocked by unlabeled MEK5, 100 = vehicle. binding response (% of control), % at 10 µM. actives 1.4% (n = 290,000);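 active = binding response more than 3 SD above or below the average of its plate-row segment, actives on both sides; inconclusive = wells at one plate position flagged as instrument error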;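 note: Alexa488 bead fluorescence after subtracting the streptavidin-only scavenger bead signal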
DNA FID counter = displaces DNA intercalator in HCV helicase counter-screen; DNA fluorescent intercalator displacement, fluorescence; inhibition, % at 7.9 µM; actives 0.17% (n = 290,000); AID 1845; in the data active = inhibition above about 37%;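 note: 0% = vehicle and 100% = reference compound; higher means more ethidium bromide displaced from hairpin DNA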
MEKK2 WT-MEK5 = raises or lowers MEK5 binding to wildtype human MEKK2 PB1 domain. bead flow cytometry, Alexa488-MEK5 binding to MEKK2 WT; actives lie on both sides. actives 1.1% (n = 290,000). binding response (% of control), % at 10 µM; in the data active = binding response below about 67% or above about 130%; inconclusive = no clear call, values can overlap the other calls; inactive = in between
dFosB activator = activators of mouse delta FosB homodimer | purified delta FosB, TAMRA-CDK5 oligo fluorescence polarization; percent of positive-control signal above neutral wells | activation, % at 25 µM | actives 0.99% (n = 340,000) | AID 493131;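 active = mean activation above about 17%, with every replicate also reaching it, limit read from the data, passing the limit was not always enough; inconclusive = only one of the two conditions met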
Target sequence (P13346 whole entry, looked up): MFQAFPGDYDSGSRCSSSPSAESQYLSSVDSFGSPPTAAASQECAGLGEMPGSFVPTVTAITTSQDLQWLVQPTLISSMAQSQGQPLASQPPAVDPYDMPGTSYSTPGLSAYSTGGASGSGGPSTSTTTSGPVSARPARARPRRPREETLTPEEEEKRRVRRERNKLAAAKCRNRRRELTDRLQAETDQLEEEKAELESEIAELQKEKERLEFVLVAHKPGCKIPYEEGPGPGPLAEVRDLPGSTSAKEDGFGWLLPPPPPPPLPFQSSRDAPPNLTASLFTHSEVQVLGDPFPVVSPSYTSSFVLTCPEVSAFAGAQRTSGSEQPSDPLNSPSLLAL
MEKK2wt confirm = raises or lowers MEK5 binding to wildtype human MEKK2, retest. shares compounds with MEKK3 PB1 HTS. bead flow cytometry, Alexa488-MEK5 binding to MEKK2 WT; actives lie on both sides. binding response (% of control), % at 10 µM. actives 2.4% (n = 5,900); in the data active = binding response below about 16% or above about 210%; inactive = in between
MEKK2mut confirm = signal of MEK5 binding to mutant human MEKK2, retest; shares compounds with MEKK3 PB1 HTS; bead flow cytometry, Alexa488-MEK5 binding to MEKK2 mutant; percent response, % at 10 µM; actives 2% (n = 5,900); in the data active = percent response mostly above about 71%, no sharp cut-off; inactive = mostly below about 38%;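 note: higher means compound restores mutant binding toward wildtype level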
MEKK3-MEK5 inh = MEKK3-MEK5 PB1 inhibition, single concentration confirmation; bead flow cytometry, Alexa488-MEK5 binding to MEKK3; hits give low values; binding response (% of control), % at 10 µM; AID 1894; actives 1.8% (n = 5,900); shares compounds with MEKK3 PB1 HTS;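 active = binding response below 72% of control, or above a set upper limit, though filed actives all read lower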;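 note: 100% = DMSO only wells and 0% = binding blocked by excess unlabeled MEK5; lower values mean stronger disruption of MEK5 binding to MEKK3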
The depositor's hits bear a star; [ ] = dose if it differs, or a comment. Most compounds without a hit are left out; they make up all but 2.9% or so of the library.

For COC(=O)c1ccccc1NC(=O)C1CC(=O)N(c2ccc(C)cc2)C1 (stereo unspecified) the results were MEKK2mut PB1 HTS -3, MEKK3 PB1 HTS 103, DNA FID counter -11, MEKK2 WT-MEK5 100 and dFosB activator -5.
Screening O=[N+]([O-])c1ccc(NC2CCCC2)cc1 returned MEKK2mut PB1 HTS -4, MEKK3 PB1 HTS 94, DNA FID counter 4, MEKK2 WT-MEK5 92 and dFosB activator -2.
CCCCCc1cc(=O)oc2c(C(CCN(CC)CC)c3cc(OC)c(OC)c(OC)c3)c(OC)cc(OC)c12 (stereo unspecified) was read as MEKK2mut PB1 HTS 34*, MEKK3 PB1 HTS 116, MEKK2 WT-MEK5 218*, dFosB activator 7, MEKK2wt confirm 136, MEKK2mut confirm 15 and MEKK3-MEK5 inh 84.
CN(CC(=O)Nc1ccc(F)cc1)C(=O)CN1C(=O)NC2(CCCCC2)C1=O was read as dFosB activator 0.
C=CCN=C(C)C1=C(O)C(C)OC1=O (stereo unspecified) was read as MEKK2mut PB1 HTS 1, MEKK3 PB1 HTS 134*, DNA FID counter -2, MEKK2 WT-MEK5 103, dFosB activator 3, MEKK2wt confirm 103, MEKK2mut confirm 3 and MEKK3-MEK5 inh 105.
`COc1ccc(N(Cc2ccco2)C(=O)c2ccccc2F)cc1OC` gave MEKK2mut PB1 HTS 7, MEKK3 PB1 HTS 103, DNA FID counter -17, MEKK2 WT-MEK5 108 and dFosB activator -6.
For CCC(=O)Nc1ccccc1C(=O)OCc1ccc(C(=O)c2ccccc2)cc1 the results were MEKK2mut PB1 HTS 3, MEKK3 PB1 HTS 107, DNA FID counter -1, MEKK2 WT-MEK5 109 and dFosB activator -6.
For Cc1c(NC(=O)/C(=C\c2ccccc2)NC(=O)c2ccccc2)c(=O)n(-c2ccccc2)n1C the results were MEKK2mut PB1 HTS 8, MEKK3 PB1 HTS 130*, DNA FID counter -3, MEKK2 WT-MEK5 125, dFosB activator -3, MEKK2wt confirm 102, MEKK2mut confirm 0 and MEKK3-MEK5 inh 101.
Screening O=C(NCCCN1CCCC1=O)c1cc(-c2ccc3c(c2)OCO3)nc2ccccc12 returned MEKK2mut PB1 HTS 0, MEKK3 PB1 HTS 101, DNA FID counter -20, MEKK2 WT-MEK5 93 and dFosB activator -16.
Screening COc1cc(Br)cc(/C=N/NC(=O)Cc2ccccc2)c1O returned dFosB activator 8.
`CCCCNC(=O)c1cc2c(-c3ccc(Cl)cc3)nn(C)c2s1` gave MEKK2mut PB1 HTS 5, MEKK3 PB1 HTS 104, DNA FID counter -7, MEKK2 WT-MEK5 114 and dFosB activator -12.
For CCOC(=O)c1sc(SC)c2c1CCC/C2=N/OC the results were MEKK2mut PB1 HTS 30, MEKK3 PB1 HTS 131*, DNA FID counter -8, MEKK2 WT-MEK5 118, dFosB activator 1, MEKK2wt confirm 99, MEKK2mut confirm 0 and MEKK3-MEK5 inh 102.
`Cc1[nH]c2ccccc2c1C(=O)C(=O)NCCC1=CCCCC1` gave MEKK2mut PB1 HTS 0, MEKK3 PB1 HTS 135*, DNA FID counter -12, MEKK2 WT-MEK5 104, dFosB activator -1, MEKK2wt confirm 98, MEKK2mut confirm 6 and MEKK3-MEK5 inh 102.
Screening COc1ccc2nc(C)cc(C(=O)O)c2c1 returned MEKK2mut PB1 HTS 7, MEKK3 PB1 HTS 106, DNA FID counter 3, MEKK2 WT-MEK5 105 and dFosB activator -3.
`Cc1ccc(Nc2nc(NCCO)c3ccccc3n2)cc1C` gave MEKK2mut PB1 HTS 14, MEKK3 PB1 HTS 108, DNA FID counter 26, MEKK2 WT-MEK5 160*, dFosB activator 32*, MEKK2wt confirm 142, MEKK2mut confirm 33 and MEKK3-MEK5 inh 104.
For O=C(CSc1ccc(-c2cccs2)nn1)NCCc1ccccc1 the results were MEKK2mut PB1 HTS 4, MEKK3 PB1 HTS 110, DNA FID counter -9, MEKK2 WT-MEK5 105 and dFosB activator -4.
For O=C(CC(Nc1cccc(Cl)c1Cl)C(=O)O)c1ccccc1 (stereo unspecified) the results were MEKK2mut PB1 HTS 1, MEKK3 PB1 HTS 123, DNA FID counter 1, MEKK2 WT-MEK5 111 and dFosB activator 2.
Screening COc1ccc(N2CCN(C(=O)CCC(=O)N3CC(C)Oc4ccc(C)cc43)CC2)cc1 (stereo unspecified) returned MEKK2mut PB1 HTS -2, MEKK3 PB1 HTS 100, DNA FID counter -51, MEKK2 WT-MEK5 101 and dFosB activator -7.
Screening Cc1ccc2[nH]c3c(c2c1)CN(C)CC3 returned MEKK2mut PB1 HTS 16, MEKK3 PB1 HTS 88, DNA FID counter 0, MEKK2 WT-MEK5 101 and dFosB activator -4.
Screening Cc1ccc2c(c1)C(CCN)C(=O)N2Cc1ccccc1 (stereo unspecified) returned MEKK2mut PB1 HTS 12, MEKK3 PB1 HTS 90, DNA FID counter 13, MEKK2 WT-MEK5 108 and dFosB activator 1.
Screening CCCC(=O)Oc1ccc(C2NC(=O)c3ccccc3O2)cc1OC (stereo unspecified) returned MEKK2mut PB1 HTS 4, MEKK3 PB1 HTS 103, DNA FID counter -24, MEKK2 WT-MEK5 100 and dFosB activator -5.
For CN(C)CCCN(C(=O)c1ccco1)c1nc2c(F)cccc2s1 the results were MEKK2mut PB1 HTS 68*, MEKK3 PB1 HTS 62*[inhibitor], DNA FID counter 8, MEKK2 WT-MEK5 101, dFosB activator -30, MEKK2wt confirm 107, MEKK2mut confirm 7 and MEKK3-MEK5 inh 102.
`CCCCCCOC(=O)C(C#N)c1nc2ccccc2nc1N1CCN(CC)CC1` (stereo unspecified) gave MEKK2mut PB1 HTS 30, MEKK3 PB1 HTS 104, DNA FID counter 1, MEKK2 WT-MEK5 158*, dFosB activator -9, MEKK2wt confirm 145, MEKK2mut confirm 21 and MEKK3-MEK5 inh 101.
`Cc1ccc(C(C)(C)C)cc1S(=O)(=O)Nc1cccc(C(=O)N2CCN(c3ccccn3)CC2)c1` gave dFosB activator -11.
For Cn1c2ccccc2c(=O)c2cc(C#Cc3cccc(N)c3)ccc21 the results were dFosB activator 0.
For CCCN(CC(=O)Nc1ccccc1C)C(=O)COc1ccc2c(c1)CCC2 the results were MEKK2mut PB1 HTS 9, MEKK3 PB1 HTS 106, DNA FID counter -29, MEKK2 WT-MEK5 114 and dFosB activator -12.
